Screening data deposited in PubChem by Johns Hopkins Ion Channel Center.
Compounds with a hit are over-represented: about 1.6% of the library has one in this group of screens.
KCNQ2 inh = KCNQ2 (rat) channel inhibition. O88943. CHO-K1 KCNQ2, FluxOR thallium flux, 20 min; hits give low values. B-score at 10 µM. hit rate 1.1% among 310,000. AID 2156;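 active means fluorescence ratio B-score at most minus 3 library SDs, with starting brightness B-score within 2 library SDs, cut at about -5.5 in these data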
KCNQ2 enhance = KCNQ2 (rat) channel potentiation | hit rate 0.54% among 310,000 | CHO-K1 KCNQ2, FluxOR thallium flux fluorescence; hits give high values | O88943 | B-score at 10 µM;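 active means fluorescence ratio B-score at least 3 SD of library B-scores, with initial fluorescence B-score within 3 of them, cut at about 5.3 in these data; same plate scores as AID 2156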;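 further: B-score of peak minus minimum over baseline fluorescence ratio after K+ and Tl+ stimulus; positive B-score means potentiation of KCNQ2 with more thallium influx and brighter signal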
KCNQ2 inh conf = confirmation of rat KCNQ2 potassium channel inhibitors | activity change, negative = inhibition, % at 10 µM | shares compounds with KCNQ2 inh | KCNQ2-expressing cells, thallium flux, inhibition; hits give low values | hit rate 57% among 1,000
KCNQ1 spec = human KCNQ1 activity in KCNQ2 inhibitor specificity screen. shares compounds with KCNQ2 inh. KCNQ1-expressing cells, FluxOR thallium flux fluorescence; hits give low values. activity change, negative = inhibition, % at 10 µM. hit rate 15% among 1,000. AID 493026;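 active means activity change at least 3 SD of negative controls below their mean in both duplicate wells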;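 further: CHO cells stably transfected with KCNQ1 and depolarized by potassium stimulus; peak minus minimum fluorescence over baseline after thallium addition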
Target sequence (P51787 whole entry, looked up): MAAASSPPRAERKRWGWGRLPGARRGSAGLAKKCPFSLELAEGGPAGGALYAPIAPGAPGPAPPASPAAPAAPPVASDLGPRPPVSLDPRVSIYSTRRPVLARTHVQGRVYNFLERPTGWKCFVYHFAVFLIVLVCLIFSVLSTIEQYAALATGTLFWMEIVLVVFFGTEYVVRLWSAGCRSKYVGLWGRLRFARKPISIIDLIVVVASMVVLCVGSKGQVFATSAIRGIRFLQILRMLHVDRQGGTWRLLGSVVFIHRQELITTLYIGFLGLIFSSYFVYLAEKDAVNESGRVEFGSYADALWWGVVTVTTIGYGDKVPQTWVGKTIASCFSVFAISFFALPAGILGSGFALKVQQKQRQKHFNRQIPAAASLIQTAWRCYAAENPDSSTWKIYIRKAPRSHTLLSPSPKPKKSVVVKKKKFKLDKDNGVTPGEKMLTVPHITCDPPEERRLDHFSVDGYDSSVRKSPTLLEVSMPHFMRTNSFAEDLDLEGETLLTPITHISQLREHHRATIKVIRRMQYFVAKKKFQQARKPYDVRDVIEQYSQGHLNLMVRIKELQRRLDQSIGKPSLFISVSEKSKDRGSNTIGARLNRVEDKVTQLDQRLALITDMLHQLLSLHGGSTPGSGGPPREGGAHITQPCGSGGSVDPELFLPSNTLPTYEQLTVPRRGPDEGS
CHO parental ctr = counter-screen for KCNQ2 inhibitors: effect in parental CHO cells. activity change, % at 10 µM. shares compounds with KCNQ2 inh. hit rate 14% among 1,000. thallium flux counter-screen; hits give low values
KCNQ2 patch conf = blocks rat KCNQ2 current in automated patch clamp. KCNQ2-expressing cells. calls only at 10 µM. AID 588531. hit rate 49% among 550. shares compounds with KCNQ2 inh
Each line names hits and unclear results; the compound was inactive in the other large screens (follow-up assays come after a bar, where shown). Unless noted, how the calls were made is not given here.

Clc1ccc(CN2CCC(Cc3ccccc3)CC2)cc1	none (no result: KCNQ2 enhance)
COc1ccc(C(CNC(=O)c2oc3cc(C)c(C)cc3c2C)N2CCCCC2)cc1 (configuration not stated)	none (no result: KCNQ2 enhance)
CCc1ccccc1NC(=O)/C(=C/c1ccco1)c1ccccc1	KCNQ2 inh -7.69 | KCNQ2 inh conf -29.0% | KCNQ1 spec inactive | CHO parental ctr inactive | KCNQ2 patch conf active
c1cc2cc(-c3c(-c4ccc5c(c4)OCO5)noc3-c3ccsc3)ccc2[nH]1	none (no result: KCNQ2 enhance)
Cc1nnc(SC(C)C(=O)NC2CCCc3ccccc32)n1-c1ccccc1 (configuration not stated)	KCNQ2 inh -6.6 | KCNQ2 inh conf -37% | KCNQ1 spec inactive | CHO parental ctr inactive | KCNQ2 patch conf active
CC(=O)c1ccc(S(=O)(=O)Nc2ccc(-c3cn4c(n3)SCC4)cc2)cc1	none
CSc1ccccc1OCc1cc(C(=O)N(C)C2CCCc3ccccc32)no1 (configuration not stated)	none (no result: KCNQ2 enhance)
CC(c1ccco1)N(C(=O)c1ccccc1F)c1ccccn1 (configuration not stated)	none
CC[C@H](C)[C@@H](CNC)NC[C@@H](Cc1ccc(O)cc1)NCC(C)(C)C	none
CC(C)c1ccc(/C=N/NC(=O)c2cccc(Cl)c2)cc1	none (no result: KCNQ2 enhance)
O=C(O)c1cc(-c2ccc(O)cc2)on1	none
COc1ccc(C(=O)Nc2nnc(Cc3ccccc3)s2)c(OC)c1	none (no result: KCNQ2 enhance)
CCN1/C(=C/C=C/c2sc3ccccc3[n+]2CC)Sc2ccccc21	KCNQ2 inh -6.89 | KCNQ2 inh conf inactive | KCNQ1 spec inactive | CHO parental ctr inactive
CCOC(=O)C1CCN(CCCSc2ccccc2)CC1	none
Cc1ccc2nc(SCC(=O)c3cc(C)n(C)c3C)[nH]c2c1	none (no result: KCNQ2 enhance)
Cc1nn(C)cc1S(=O)(=O)Nc1ncccn1	none
COc1cccc(CN(C)C(=O)c2cc(COc3c(F)cccc3F)on2)c1	none (no result: KCNQ2 enhance)
CN(CC(=O)Nc1ccc([N+](=O)[O-])cc1Br)Cc1c(F)cccc1Cl	KCNQ2 inh -11 | KCNQ2 inh conf inactive | KCNQ1 spec inactive | CHO parental ctr inactive
O=C(Nc1cc(C(F)(F)F)ccc1Cl)C(Sc1ccccn1)c1ccccc1 (configuration not stated)	none (no result: KCNQ2 enhance)
CCOc1ccccc1NC(=O)CSc1nc2cc(O)ccc2c(=O)n1-c1ccc(OC)c(OC)c1	none (no result: KCNQ2 enhance)
C=CCc1ccccc1OCC(O)CN1C(=O)c2ccccc2C1=O (configuration not stated)	KCNQ2 inh -12 | KCNQ2 inh conf inactive | KCNQ1 spec inactive | CHO parental ctr inactive
CCOC(=O)/C(=N\Nc1cc(C(F)(F)F)ccc1Cl)N(CC)CC	KCNQ2 inh -8.9 | KCNQ2 inh conf inactive | KCNQ1 spec inactive | CHO parental ctr inactive
CCOCCCn1c(SC(C(=O)Nc2cc(C)ccc2C)c2ccccc2)nnc1-c1ccc(Cl)cc1 (configuration not stated)	KCNQ2 inh -9.6 | KCNQ2 inh conf -24% | KCNQ1 spec inactive | CHO parental ctr inactive | KCNQ2 patch conf active
COc1ccccc1NC(=O)CN(Cc1ccco1)C(=O)c1ccc(=O)[nH]c1	none (no result: KCNQ2 enhance)
O=C(/C=C/c1ccccc1Cl)N(c1ccccn1)C1CCCCC1	KCNQ2 inh -7.44 | KCNQ2 inh conf inactive | KCNQ1 spec inactive | CHO parental ctr inactive
CCOC(=O)c1c(-c2cccs2)csc1NC(=O)CN(CC)CC	KCNQ2 inh -9.9 | KCNQ2 inh conf inactive | KCNQ1 spec inactive | CHO parental ctr inactive
CN(C)C(C(=O)Nc1cc(Cl)cc(Cl)c1)c1ccccc1 (configuration not stated)	KCNQ2 inh -8.3 | KCNQ2 inh conf -29% | KCNQ1 spec inactive | CHO parental ctr inactive | KCNQ2 patch conf active
CCC(C)SCC(=O)Nc1ccc(S(=O)(=O)N2CCOCC2)cc1OC (configuration not stated)	none
O=C(Nc1cc(Br)c(O)c(Br)c1)c1cccc(NC(=O)c2ccco2)c1	none
COc1cccc(OCc2cc(C(=O)N3CCNC(=O)C3Cc3ccccc3)no2)c1 (configuration not stated)	none (no result: KCNQ2 enhance)
Clc1ccccc1C(c1ccccc1)(c1ccccc1)n1ccnc1	KCNQ2 inh -7.6 | KCNQ2 inh conf -36% | KCNQ1 spec -30% | CHO parental ctr -24% | KCNQ2 patch conf inactive
COc1ccccc1NC(=O)c1c(Nc2ccccc2C)sc(C(=O)Nc2cccc(Cl)c2)c1N	none
COc1ccccc1OCC(=O)NCCS(=O)(=O)N1CCN(c2ccc(F)cc2)CC1	none (no result: KCNQ2 enhance)
CCNC(=O)C1CCCN1C(=O)C(CCCN=C(N)N)NC(=O)C(CC(C)C)NC(=O)C(Cc1cn(Cc2ccccc2)cn1)NC(=O)C(Cc1ccc(O)cc1)NC(=O)C(CO)NC(=O)C(Cc1c[nH]c2ccccc12)NC(=O)C(Cc1cnc[nH]1)NC(=O)C1CCC(=O)N1 (configuration not stated)	none (no result: KCNQ2 enhance)
CC(C)CCN(C(=O)Nc1ccccc1)C(C)c1cccs1 (configuration not stated)	none (no result: KCNQ2 enhance)
